Bioassay records: PubChem BioAssay, several laboratories
Calpain2 inh: inhibitors of pig calpain II; inhibition, % at 16 µM; purified calpain II, fluorogenic peptide substrate, 30 min; 220,000 tested, 0.37% active; AID 1236;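 active means inhibition above about 50%, limit read from the data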
L major viab: Leishmania major promastigote growth inhibition; Leishmania major promastigotes, resazurin fluorescence viability; inhibition, % at 10 µM; 200,000 tested, 9% active; AID 1063; in the data active means inhibition above about 50%;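 further: promastigotes grown with compound for 44 hours at 28 °C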
KCC2 mod: modulates chloride dependent transport by human KCC2; 190,000 tested, 2.2% active; B-score of Tl+ flux slope (higher = more flux/activation; lower = inhibition) at 10 µM; AID 1456; Q9H2X9; KCC2 cells, thallium flux FluoZin-2 fluorescence;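 active means thallium flux slope and its plate-corrected score both differing from the plate sample mean at a set confidence after two filtering rounds, in either direction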;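 further: slope of fluorescence scaled to starting intensity during 10 to 20 s after thallium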
Target sequence (Q9H2X9 whole entry, looked up): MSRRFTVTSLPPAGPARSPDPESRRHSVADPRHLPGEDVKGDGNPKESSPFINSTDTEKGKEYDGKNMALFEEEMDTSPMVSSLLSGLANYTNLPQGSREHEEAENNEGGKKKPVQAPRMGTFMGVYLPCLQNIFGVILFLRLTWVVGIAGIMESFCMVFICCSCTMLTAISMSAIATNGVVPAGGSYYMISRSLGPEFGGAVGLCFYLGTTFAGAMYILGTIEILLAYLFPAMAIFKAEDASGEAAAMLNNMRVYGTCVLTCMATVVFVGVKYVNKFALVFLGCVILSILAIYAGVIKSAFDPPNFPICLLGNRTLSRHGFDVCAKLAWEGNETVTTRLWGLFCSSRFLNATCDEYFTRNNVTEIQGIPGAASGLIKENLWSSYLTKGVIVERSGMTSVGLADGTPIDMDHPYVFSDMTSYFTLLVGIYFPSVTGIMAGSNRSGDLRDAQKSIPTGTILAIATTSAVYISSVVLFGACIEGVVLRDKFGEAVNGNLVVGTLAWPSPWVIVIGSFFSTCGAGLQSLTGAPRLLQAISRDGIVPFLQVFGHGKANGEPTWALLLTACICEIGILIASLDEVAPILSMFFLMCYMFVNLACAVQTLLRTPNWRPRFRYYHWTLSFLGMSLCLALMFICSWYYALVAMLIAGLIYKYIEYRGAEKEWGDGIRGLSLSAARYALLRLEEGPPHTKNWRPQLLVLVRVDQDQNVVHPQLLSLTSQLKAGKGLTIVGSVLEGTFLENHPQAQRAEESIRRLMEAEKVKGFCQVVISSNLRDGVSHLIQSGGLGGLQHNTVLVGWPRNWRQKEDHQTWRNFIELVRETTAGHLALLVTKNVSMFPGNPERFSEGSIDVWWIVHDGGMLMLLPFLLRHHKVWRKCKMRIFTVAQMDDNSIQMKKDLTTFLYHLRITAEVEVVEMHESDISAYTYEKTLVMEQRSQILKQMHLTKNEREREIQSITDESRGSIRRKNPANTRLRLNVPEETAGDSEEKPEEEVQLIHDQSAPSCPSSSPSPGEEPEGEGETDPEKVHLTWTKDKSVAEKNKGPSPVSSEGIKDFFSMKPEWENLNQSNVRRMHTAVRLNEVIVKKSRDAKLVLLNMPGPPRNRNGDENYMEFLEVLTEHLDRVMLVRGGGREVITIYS
WT yeast gro inh: growth inhibition of WT yeast, mitochondrial fusion screen. mitochondrial fusion phenotypic screen, WT strain. inhibition, % at 10 µM. 190,000 tested, 2.1% active. AID 1362; in the data active means inhibition above about 58%; tested in S. cerevisiae
ROMK primary: human ROMK K+ channel modulation, primary screen; P48048; 130,000 tested, 2% active; B-score at 10 µM; Tet-inducible ROMK, thallium flux fluorescence; actives lie on both sides;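 active means signal ratio slope over the read window, or its plate-corrected B-score, at least 3 SD from the plate mean, either direction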;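 further: B-score of the F/F0 ratio slope over 7 to 12 s after thallium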
ROMK retest: human ROMK channel modulation, retest confirmation; shares compounds with ROMK primary; ROMK thallium flux, fluorescence ratio; stronger effect = lower value; normalized thallium flux (F/F0 slope) at 10 µM; 3,000 tested, 54% active; AID 1917;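 active means Flux at 10 µM at least 3 SD below or above vehicle control mean in one or both replicates; inconclusive means no clear call, values can overlap the other calls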
* = called active by the depositor. In the library only some 12% were active in any assay of this set; here they are far more common.

Screening N/C(=N\OC(=O)c1ccc(Cl)c([N+](=O)[O-])c1)c1ccccn1 returned Calpain2 inh 32, L major viab -2, KCC2 mod 0.12, WT yeast gro inh 6, ROMK primary -3.8* and ROMK retest 0.079.
Screening COc1ccc(/C=C/C(=O)Nc2cc(S(=O)(=O)N3CCOCC3)ccc2C)cc1OC returned Calpain2 inh -70, L major viab 2, KCC2 mod 0.23, WT yeast gro inh -6 and ROMK primary -0.46.
Cc1cc(C(C)(C)C)oc1C(=O)N(CC(=O)NC1CCCC1)Cc1ccccc1Cl was read as Calpain2 inh 50*, L major viab 26, WT yeast gro inh 64* and ROMK retest 0.054*.
For CC(C)NC(=O)C1(O)c2ccccc2NC(=O)N1c1ccc(Cl)c(Cl)c1 (centres undefined) the results were Calpain2 inh -24, L major viab -3, KCC2 mod -0.16, WT yeast gro inh 12 and ROMK retest inconclusive.
For O=C(CNC(=O)c1cccs1)N/N=C/c1ccco1 the results were Calpain2 inh 14, L major viab -4, KCC2 mod 0.76, WT yeast gro inh 14, ROMK primary 3.4* and ROMK retest 0.067*.
For COc1cc2c(cc1OC)CN(Cc1ccc(C)s1)CC2 the results were Calpain2 inh -2, L major viab 5, KCC2 mod -0.13 and WT yeast gro inh 6.
For Cc1ccc(NC(=O)C(=O)c2c(-c3ccccc3)cc3ccccn23)cc1S(=O)(=O)N1CCOCC1 the results were Calpain2 inh -94, L major viab 18, KCC2 mod -0.53, WT yeast gro inh 25 and ROMK primary 0.23.
Screening CCOc1cc(/C=C2/C(=O)ON=C2C)ccc1OCc1ccccc1 returned Calpain2 inh -51, L major viab 40, KCC2 mod inactive and WT yeast gro inh 2.
CC1CCCN(C(=O)CSCC(=O)Nc2nc(-c3cccs3)cs2)C1 (centres undefined) was read as Calpain2 inh 13, L major viab -3 and WT yeast gro inh 20.
For CCN1CCN(CCNC(=O)c2ccc(/C=C3/Sc4ccccc4N(Cc4ccccc4C)C3=O)cc2)CC1 the results were Calpain2 inh -157, L major viab 100*, KCC2 mod 0.35, WT yeast gro inh 77*, ROMK primary -3.6* and ROMK retest 0.078.
C=CCN(CC=C)CCCOc1ccc(C)cc1OC was read as Calpain2 inh -5, L major viab 14, KCC2 mod -1.3, WT yeast gro inh 0 and ROMK primary -2.3.
For CC(NC(=O)/C(C#N)=C/c1cccs1)c1ccccc1 (centres undefined) the results were Calpain2 inh -1, L major viab -2, KCC2 mod -0.072, WT yeast gro inh -10, ROMK primary -4.6* and ROMK retest 0.054*.
Screening Cc1ccc(NC(=O)COS(=O)c2ccc(C)cc2)cc1 (centres undefined) returned Calpain2 inh -32, L major viab -4, KCC2 mod -0.5 and WT yeast gro inh -14.
Screening Cc1noc(C)c1COc1ccc(CC(=O)NCc2ccccc2)cc1 returned Calpain2 inh 4, L major viab 7, KCC2 mod 0.12, WT yeast gro inh -1, ROMK primary 3.1* and ROMK retest 0.1*.
COc1ccccc1C(=O)O/N=C(\N)c1ccccn1 was read as Calpain2 inh 22, KCC2 mod -0.075 and ROMK retest 0.083.
For CCOC(=O)CCCOC(=O)c1ccc(S(=O)(=O)N(C)C)cc1 the results were Calpain2 inh -9, L major viab -7, KCC2 mod 0.088, WT yeast gro inh 4 and ROMK retest 0.08.
Screening CCC1=NN2C(=N)/C(=C/c3c(C)nn(-c4ccccc4)c3Cl)C(=O)N=C2S1 returned Calpain2 inh 1, L major viab -1, KCC2 mod 0.91, WT yeast gro inh -9, ROMK primary -3.1* and ROMK retest 0.047*.
`CC1(C)[C@@H](O)CC[C@]2(C)C3C(O)C=C4[C@H]5C[C@@](C)(C(=O)O)CC[C@]5(C)CC[C@]4(C)[C@]3(C)CC[C@@H]12` (some centres undefined) gave Calpain2 inh -54, KCC2 mod -0.6 and ROMK retest 0.086.
Screening COc1ccccc1/C=C/C=C1N=C(/C=C/c2ccc(Cl)cc2)OC/1=O returned Calpain2 inh -67, L major viab -4, KCC2 mod 0.81, WT yeast gro inh 4, ROMK primary -2.6* and ROMK retest 0.063*.
CCOC(=O)C1(CCCc2ccccc2)CCN(C(=O)Cc2nonc2C)CC1 was read as Calpain2 inh 13, L major viab 21 and WT yeast gro inh 14.
